Experimental data as given in the supplement of paper PMC8728848.
About 410 targets per protein were measured; listed, in parts, are those with the strongest signals and a random draw of the rest.

B1: FBG5 (Homo sapiens), Q8NI29 (protein)
chain: MGASVSRGRAARVPAPEPEPEEALDLSQLPPELLLVVLSHVPPRTLLGRCRQVCRGWRALVDGQALWLLILARDHGATGRALLHLARSCQSPARNARPCPLGRFCARRPIGRNLIRNPCGQEGLRKWMVQHGGDGWVVEENRTTVPGAPSQTCFVTSFSWCCKKQVLDLEEEGLWPELLDSGRIEICVSDWWGARHDSGCMYRLLVQLLDANQTVLDKFSAVPDPIPQWNNNACLHVTHVFSNIKMGVRFVSFEHRGQDTQFWAGHYGARVTNSSVIVRVRLS
B2: Alpha-agglutinin (Saccharomyces cerevisiae) (protein)
chain: MFTFLKIILWLFSLALASAININDITFSNLEITPLTANKQPDQGWTATFDFSIADASSIREGDEFTLSMPHVYRIKLLNSSQTATISLADGTEAFKCYVSQQAAYLYENTTFTCTAQNDLSSYNTIDGSITFSLNFSDGGSSYEYELENAKFFKSGPMLVKLGNQMSDVVNFDPAAFTENVFHSGRSTGYGSFESYHLGMYCPNGYFLGGTEKIDYDSSNNNVDLDCSSVQVYSSNDFNDWWFPQSYNDTNADVTCFGSNLWITLDEKLYDGEMLWVNALQSLPANVNTIDHALEFQYTCLDTIANTTYATQFSTTREFIVYQGR

How the values were obtained:
Assay in all cases: glycan array binding signal (z-score within array); higher = stronger binding
Conditions in all cases: glycan notation: IUPAC condensed, linker removed
[1] = target: Fuc(a1-2)Gal(b1-3)GalNAc(b1-3)Gal(b1-4)Glc
Procedure, shortened: (§1)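 The binding signal is a Z-score computed within each array. Data were drawn from 3228 arrays in the Consortium for Functional Glycomics database, restricted to those with a known protein sequence. Scores were averaged over arrays of the same protein sequence at different concentrations or buffers, and over linkers, and negative values can be taken as non-binding.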

[2] = target: Fuc(a1-2)[Gal(a1-4)]Gal(b1-4)GalNAc
Procedure, shortened: as §1

[3] = target: Fuc(a1-2)[GalNAc(a1-3)]Gal(b1-4)Glc
Procedure, shortened: as §1

[4] = target: Fuc(a1-3)GlcNAc
Procedure, shortened: as §1

[5] = target: Gal(b1-3)[Fuc(a1-4)]GlcNAc(b1-3)Gal(b1-4)[Fuc(a1-3)]GlcNAc
Procedure, shortened: as §1

[6] = target: Gal(b1-4)GlcNAc(b1-2)Man(a1-3)[Gal(b1-4)GlcNAc(b1-2)Man(a1-6)]Man(b1-4)GlcNAc(b1-4)GlcNAc
Procedure, shortened: as §1

[7] = target: Gal3S(b1-4)Glc6S
Procedure, shortened: as §1

[8] = target: Gal3S6S(b1-4)GlcNAc
Procedure, shortened: as §1

[9] = target: Gal3S6S(b1-4)GlcNAc6S
Procedure, shortened: as §1

[10] = target: Gal6S(b1-4)Glc6S
Procedure, shortened: as §1

[11] = target: GlcNAc(b1-3)Gal
Procedure, shortened: as §1

[12] = target: GlcNAc(b1-4)Gal(b1-4)GlcNAc
Procedure, shortened: as §1

[13] = target: Man(a1-2)Man(a1-3)[Man(a1-6)]Man(a1-6)[Man(a1-2)Man(a1-3)]Man(b1-4)GlcNAc(b1-4)GlcNAc
Procedure, shortened: as §1

[14] = target: Man(b1-4)GlcNAc
Procedure, shortened: as §1

[15] = target: Neu5Ac(a2-3)Gal(b1-3)GlcNAc
Procedure, shortened: as §1

[16] = target: Neu5Ac(a2-3)Gal(b1-3)GlcNAc(b1-3)Gal(b1-4)GlcNAc
Procedure, shortened: as §1

[17] = target: Neu5Ac(a2-3)Gal(b1-4)[Fuc(a1-3)]GlcNAc
Procedure, shortened: as §1

[18] = target: Neu5Ac(a2-3)Gal(b1-4)[Fuc(a1-3)]GlcNAc(b1-3)Gal
Procedure, shortened: as §1

[19] = target: Neu5Ac(a2-6)Gal(b1-4)GlcNAc
Procedure, shortened: as §1

[20] = target: Neu5Gc(a2-6)Gal(b1-4)GlcNAc
Procedure, shortened: as §1

[21] = target: Fuc(a1-2)[Gal(a1-3)]Gal(b1-4)[Fuc(a1-3)]GlcNAc
Procedure, shortened: as §1

[22] = target: Fuc(a1-4)GlcNAc
Procedure, shortened: as §1

[23] = target: Gal(a1-3)Gal(b1-4)GlcNAc
Procedure, shortened: as §1

[24] = target: Gal(b1-3)GalNAc(b1-3)Gal(b1-4)Glc
Procedure, shortened: as §1

[25] = target: Gal(b1-4)GalNAc(a1-3)[Fuc(a1-2)]Gal(b1-4)GlcNAc
Procedure, shortened: as §1

[26] = target: Gal(b1-4)GlcNAc(b1-3)Gal(b1-4)Glc
Procedure, shortened: as §1

[27] = target: GalNAc(a1-3)Gal
Procedure, shortened: as §1

[28] = target: GlcNAc(b1-3)[GlcNAc(b1-4)][GlcNAc(b1-6)]GlcNAc
Procedure, shortened: as §1

[29] = target: GlcNAc(b1-4)[GlcNAc(b1-6)]GalNAc
Procedure, shortened: as §1

[30] = target: Man(a1-2)Man(a1-3)[Man(a1-3)[Man(a1-6)]Man(a1-6)]Man(b1-4)GlcNAc(b1-4)GlcNAc
Procedure, shortened: as §1

Binder | glycan array binding signal (z-score) [1] | glycan array binding signal (z-score) [2] | glycan array binding signal (z-score) [3] | glycan array binding signal (z-score) [4] | glycan array binding signal (z-score) [5] | glycan array binding signal (z-score) [6] | glycan array binding signal (z-score) [7] | glycan array binding signal (z-score) [8] | glycan array binding signal (z-score) [9] | glycan array binding signal (z-score) [10] | glycan array binding signal (z-score) [11] | glycan array binding signal (z-score) [12] | glycan array binding signal (z-score) [13] | glycan array binding signal (z-score) [14] | glycan array binding signal (z-score) [15] | glycan array binding signal (z-score) [16] | glycan array binding signal (z-score) [17] | glycan array binding signal (z-score) [18] | glycan array binding signal (z-score) [19] | glycan array binding signal (z-score) [20] | glycan array binding signal (z-score) [21] | glycan array binding signal (z-score) [22] | glycan array binding signal (z-score) [23] | glycan array binding signal (z-score) [24] | glycan array binding signal (z-score) [25] | glycan array binding signal (z-score) [26] | glycan array binding signal (z-score) [27] | glycan array binding signal (z-score) [28] | glycan array binding signal (z-score) [29] | glycan array binding signal (z-score) [30]
B1 | -0.166 | -0.19 | 0.967 | 0.417 | -0.217 | -0.102 | 0.206 | -0.009 | 2.32 | 0.548 | -0.119 | -0.095 | -0.112 | -0.205 | -0.161 | -0.162 | -0.231 | -0.244 | -0.219 | -0.248 |  |  |  |  |  |  |  |  |  | 
B2 | 6.41 |  | 0.558 |  |  |  |  |  |  | 0.122 |  |  |  |  |  |  | -0.258 |  |  |  | -0.112 | -0.216 | -0.248 | 8.68 | 0.014 | 3.24 | -0.162 | 0.203 | 5.52 | -0.251
